Growth data for 40 molecules are collected here from PubChem BioAssay (NCI).

About 83,000 compounds went through this panel and 20% of them were active in at least one assay; those are over-represented in the sample as a whole.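 Plates (96-well) were seeded with cells, treated with compound at one concentration, and incubated for 48 hours before percent growth was determined.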 A number with no mark means an inactive call. Activity calls are given as the source filed them.

This test deals with MCF7 breast. In words: NCI-60 one-dose screen, 48 h (100 = growth as untreated, 0 = no growth, -100 = all killed). The settings on record: 10 µM unless noted. The procedure: Growth inhibition of the MCF7 human tumor cell line is measured as a screen for anti-cancer activity. Cells are grown in 96 well plates and exposed to the test compound for 48 hours. Compounds are tested at a single concentration, which is 10^-5 M for most compounds. The reported endpoint is percent growth (GI% or GIPRCNT), where numbers from 0 - 100% represent growth inhibition, and numbers from -100% - 0 represent cell death. For example, a value of 40 represents 60% growth inhibition. A value of 0 means no net growth occurred over the course of the experiment. A value of -40 indicates 40% of cells at the beginning of the experiment died by the end of the experiment. A value of -100 means all cells are dead at the end of the experiment.
NCI-60 Human Tumor Cell Lines Screen was performed using the standard one-dose NCI protocol, which is described in more detail at https://dtp.cancer.gov/discovery_development/nci-60/default.htm.
Compounds with GIPRCNT values below 10 were considered active. Activity score was based on GIPRCNT using the following formula: […]
Score is 0 for GIPRCNT values of 100 or above, 50 for GIPRCNT values of 0, and 100 for GIPRCNT values of -100.
As to `O=C1NCCN1/N=C/c1c(Cl)n(Cc2ccc(Cl)cc2)c2ccccc12`, the growth is 84.7%.

Consider `COC(=O)c1cc(-c2ccc(OC)c(OC)c2)[nH]c1N/N=C/c1c(Cl)cccc1Cl`, for which the growth is 14.6%.

As to `O=C(Nc1cccc2c1C(=O)c1cccc(NC(=O)c3ccc(C(=O)Nc4cccc5c4C(=O)c4cccc(NC(=O)c6ccccc6)c4C5=O)cc3)c1C2=O)c1ccccc1`, the growth was 104%.

For `Cc1c(-c2cnc3ccc(Cl)cc3c2C(=O)O)nnn1-c1ccc(Cl)cc1`, the growth was 98.5%.

As to `CCOc1ccc(N2C(=O)CCSC2=S)cc1`, the growth was 100%.

As to `NCCNc1ccc([N+](=O)[O-])cc1`, the growth was 101%.

For `COc1ccc(-n2c(=O)n(-c3ccc(-c4nc5ccc(F)cc5s4)cc3)c(=O)c3cccnc32)cc1`, the growth was 92.2%.

As for `FC(F)(F)c1cccc(-c2nnn(Cc3cc(-c4cccc(Cl)c4)no3)n2)c1`, the growth was 99.1%.

Consider `C=C1CC[C@@H]2[C@](C)(COC(C)=O)[C@H](OC(C)=O)CC[C@@]2(C)[C@@H]1CC(Nc1ccc(S(=O)(=O)Nc2nccc(C)n2)cc1)C1=CCOC1=O` (stereo not given in full), for which the growth is 0.135% (active).

On to `COc1cc2c(cc1OC)CC[N+](CCC[N+](C)(C)C)=C2`, for which the growth is 95.1%.

With `COc1ccc(C2=C/C(=C\c3ccccc3O)C(=O)N2Cc2ccccc2)cc1`, the growth is 62.8%.

`CC/C(=C(/c1ccc(Cl)cc1)c1ccc(OCCN2CCCCCC2)cc1)c1ccccc1`: the growth was 76.3%.

With `N#C/C(=C/C=C/c1ccccc1)S(=O)c1ccccc1` (stereo not given), the growth is -40.2% (active).

`COc1cc(OCc2cccc(-c3ccc4c(c3)OCCO4)c2C)cc(OC)c1C=O`: the growth is 22.6%.

Turning to `COC(=O)c1c(C)nc(C)c2c1C(=O)C(Br)=C(NCCN1CCOCC1)C2=O`, the growth is 82.3%.

In the case of `CCn1c2ccccc2c2cc(C(O)c3cccc4ncccc34)ccc21` (stereo not given), the growth is 15.5%.

Regarding `CCN1C(=O)N(CC)C2C1NN=c1s/c(=C3\C(=O)N(C)c4ccccc43)c(=O)n12` (stereo not given), the growth was 24.9%.

Consider `C=C(C)[C@@H]1CCC[C@]2(C(=O)OC)CC[C@]3(C)[C@@H](CC[C@@H]4[C@@]5(C)CCCNC(C)(C)[C@@H]5CC[C@]43C)[C@@H]12`, for which the growth is 86.5%.

With `C=C(c1ccc(OC)c(/C=C/C(=O)c2cc(OC)c(OC)c(OC)c2)c1)c1cc(OC)c(OC)c(OC)c1`, the growth is 8.83% (active).

For the molecule `CC(C)(C)n1cc(-c2ccnc(NCCNS(=O)(=O)c3ccc(C(F)(F)F)cc3)c2)c(-c2ccccc2)n1`, the growth is 63%.

In the case of `N=C(N)c1ccc(-c2ccc(-c3ccc(Cl)cc3Cl)s2)nc1`, the growth is -30.5% (active).

For the molecule `O=C(/C=C/c1ccc(Cl)cc1)c1ccc(Nc2ccnc3cc(Cl)ccc23)cc1`, the growth is 78.6%.

Regarding `CCCc1cc(CCC)n2nc(N)nc2n1`, the growth was 95.6%.

With `O=C1c2cccnc2C(=O)c2c1c(C(=O)OCCCN1CCOCC1)c1ccccn21`, the growth was -38.7% (active).

As to `CCOC(=O)c1ccc2c(c1)c1c(C)c3cnccc3c(C)c1n2C`, the growth is -28.9% (active).

On to `O=C1/C(=C/c2ccc(Br)cc2)COc2ccc(O)cc21`, for which the growth was 9.07% (active).

For the molecule `COc1cc(C(=O)c2c(-c3ccccc3)oc3ccccc23)cc(OC)c1O`, the growth is 21.8%.

`COC(=O)[C@H]1Cc2c([nH]c3ccccc23)[C@H](c2ccc3c(c2)OCO3)N1`: the growth was 93.3%.

As to `CC(C)n1cc(C2=C(c3cccc4ccccc34)C(=O)NC2=O)c2cc(Br)ccc21`, the growth was 76.1%.

Turning to `O=c1c(Cc2ccc(F)cc2)cc(-c2ccccc2)nn1C/C(=N/O)c1ccccc1`, the growth was 26.2%.

As to `Cc1ccc(S(=O)(=O)c2nc(-c3ccccc3)oc2S(C)=O)cc1` (stereo not given), the growth was -20% (active).

Take `c1ccc2cc(Cn3cc[n+](Cc4ccc5ccccc5c4)c3)ccc2c1`: the growth is 37.2%.

With `COC(=O)[C@H](C)NC(=O)[C@@H]1CCCN1C(=O)CNC(=O)[C@H](C)N`, the growth was 110%.

In the case of `COc1cc2ncnc(Nc3ccc(S(=O)(=O)Nc4cc(C)on4)cc3)c2cc1OCCCN1CCOCC1`, the growth was 96.1%.

In the case of `CC1(C)C2=C(C(=O)N1Cc1ccccc1)C(c1ccco1)N(C(=O)C1CCC1)CCN2` (stereo not given), the growth is 103%.

Turning to `CN1CCN(Cc2ccc(NC(=O)c3cc(C#Cc4cnc(N)c5ncccc45)n(C)n3)cc2C(F)(F)F)CC1`, the growth is 39.7%.

Regarding `NCCCCCNc1noc(Cc2c[nH]c3cc(Br)ccc23)n1`, the growth is 21.8%.

On to `CCCCC1=C(Br)C(=O)c2ncccc2C1=O`, for which the growth was 89.5%.

Take `O=C(/C=C/c1ccc(Cl)cc1)c1ccc(-n2cc(CN3CCN(c4cc5c(cc4F)c(=O)c(C(=O)O)cn5C4CC4)CC3)nn2)cc1`: the growth was 51.2%.

Consider `Cc1cc([N+](=O)[O-])ccc1NC(=O)c1ccc2c(c1)nc(-c1ccccc1)n2C1CCCCC1`, for which the growth was 77%.
